Test results taken from the supplement of paper PMC12669032.

What was measured:
Assay in all cases: growth AUC relative to DMSO control (median of replicates) (fraction); higher = more growth (less inhibition), active = hit call of the paper
Settings in all cases: 20 µM; 24 h;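 active = AUC reduced over 20% with Padj below 0.05 in at least 2 of 3 replicates; inactive = otherwise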
Akkermansia muciniphila = test system: Akkermansia muciniphila
Procedure, shortened: (§1)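 Hourly OD600 readings over 24 h tracked anaerobic gut bacterial monocultures grown at 37 °C in mGAM from OD600 0.05 with 20 µM compound (1% DMSO). After the minimum OD was set to 0, area under the growth curve was normalised to the plate median of solvent-only wells, or to row and column medians on the industrial chemical plate. Values are medians of three biological replicates grown on separate days.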

Bacteroides caccae = test system: Bacteroides caccae
Procedure, shortened: as §1

Bacteroides clarus = test system: Bacteroides clarus
Procedure, shortened: as §1

Bacteroides dorei = test system: Bacteroides dorei
Procedure, shortened: as §1

Bacteroides stercoris = test system: Bacteroides stercoris
Procedure, shortened: as §1

[1] = test system: Bacteroides thetaiotaomicron
Procedure, shortened: as §1

Bacteroides uniformis = test system: Bacteroides uniformis
Procedure, shortened: as §1

[2] = test system: Bifidobacterium longum subsp. longum
Procedure, shortened: as §1

Clostridium difficile = test system: Clostridium difficile
Procedure, shortened: as §1

Collinsella aerofaciens = test system: Collinsella aerofaciens
Procedure, shortened: as §1

Measured: growth AUC

COc1cc(Cl)c(OC)cc1Cl
inactive: Akkermansia muciniphila 1.03 | Bacteroides caccae 1.04 | Bacteroides clarus 1 | Bacteroides dorei 1.04 | Bacteroides stercoris 1.01 | [1] 1.04 | Bacteroides uniformis 1 | [2] 0.995 | Clostridium difficile 1.05 | Collinsella aerofaciens 1.11

OC(Cc1ccccc1Cl)(Cn1cncn1)C1(Cl)CC1 (stereo not given)
inactive: Akkermansia muciniphila 0.867 | Bacteroides caccae 0.974 | Bacteroides clarus 0.963 | Bacteroides dorei 1.01 | Bacteroides stercoris 0.966 | [1] 0.985 | Bacteroides uniformis 0.971 | [2] 1.01 | Clostridium difficile 0.958 | Collinsella aerofaciens 0.953

CNC(=O)Oc1ccccc1OC(C)C
inactive: Akkermansia muciniphila 0.914 | Bacteroides caccae 0.993 | Bacteroides clarus 0.977 | Bacteroides dorei 1.01 | Bacteroides stercoris 1.01 | [1] 0.975 | Bacteroides uniformis 0.979 | [2] 0.996 | Clostridium difficile 0.986 | Collinsella aerofaciens 0.955

O=C1OCC2C1C1(Cl)C(Cl)=C(Cl)C2(Cl)C1(Cl)Cl (stereo not given)
inactive: Akkermansia muciniphila 1.09 | Bacteroides caccae 0.965 | Bacteroides clarus 0.991 | Bacteroides dorei 0.987 | Bacteroides stercoris 0.871 | [1] 1.04 | Bacteroides uniformis 1.01 | [2] 1.06 | Clostridium difficile 0.987 | Collinsella aerofaciens 0.926

CN/C(=N\[N+](=O)[O-])NCc1cnc(Cl)s1
inactive: Akkermansia muciniphila 0.906 | Bacteroides caccae 0.93 | Bacteroides clarus 1.02 | Bacteroides dorei 1.03 | Bacteroides stercoris 1.17 | [1] 1 | Bacteroides uniformis 1 | [2] 1.03 | Clostridium difficile 0.979 | Collinsella aerofaciens 0.988

COC(=O)C(C)N(C(=O)Cc1ccccc1)c1c(C)cccc1C (stereo not given)
inactive: Akkermansia muciniphila 0.959 | Bacteroides caccae 0.985 | Bacteroides clarus 0.957 | Bacteroides dorei 0.99 | Bacteroides stercoris 0.954 | [1] 0.956 | Bacteroides uniformis 0.878 | [2] 1.02 | Clostridium difficile 0.977 | Collinsella aerofaciens 1.02

COP(=S)(OC)Oc1nc(Cl)c(Cl)cc1Cl
inactive: Akkermansia muciniphila 1.06 | Bacteroides caccae 1.01 | Bacteroides clarus 1 | Bacteroides dorei 0.998 | Bacteroides stercoris 0.947 | [1] 0.96 | Bacteroides uniformis 0.935 | [2] 1.01 | Clostridium difficile 0.975 | Collinsella aerofaciens 0.991

CO/N=C(/C(=O)OC)c1ccccc1COc1ccccc1C
inactive: Akkermansia muciniphila 0.899 | Bacteroides caccae 0.979 | Bacteroides clarus 0.957 | Bacteroides dorei 0.964 | Bacteroides stercoris 0.993 | [1] 0.907 | Bacteroides uniformis 0.955 | [2] 0.874 | Clostridium difficile 1.02 | Collinsella aerofaciens 0.991

CC(Oc1cc(Cl)c(Cl)cc1Cl)C(=O)O (stereo not given)
inactive: Akkermansia muciniphila 0.958 | Bacteroides caccae 1 | Bacteroides clarus 0.949 | Bacteroides dorei 0.979 | Bacteroides stercoris 0.973 | [1] 0.99 | Bacteroides uniformis 0.987 | [2] 0.787 | Clostridium difficile 1.02 | Collinsella aerofaciens 1.01

COC(=O)COc1ccc(Cl)cc1Cl
inactive: Akkermansia muciniphila 0.95 | Bacteroides caccae 0.944 | Bacteroides clarus 0.983 | Bacteroides dorei 0.969 | Bacteroides stercoris 0.853 | [1] 1.01 | Bacteroides uniformis 1.04 | [2] 0.914 | Clostridium difficile 1 | Collinsella aerofaciens 0.925

COCc1cnc(C2=NC(C)(C(C)C)C(=O)N2)c(C(=O)O)c1 (stereo not given)
inactive: Akkermansia muciniphila 1.12 | Bacteroides caccae 0.971 | Bacteroides clarus 1.03 | Bacteroides dorei 0.918 | Bacteroides stercoris 1 | [1] 0.999 | Bacteroides uniformis 1.01 | [2] 1.22 | Clostridium difficile 0.973 | Collinsella aerofaciens 0.998

CCNc1nc(Cl)nc(NC(C)(C)C)n1
inactive: Akkermansia muciniphila 1.01 | Bacteroides caccae 0.987 | Bacteroides clarus 0.977 | Bacteroides dorei 0.978 | Bacteroides stercoris 0.996 | [1] 0.967 | Bacteroides uniformis 1 | [2] 1.01 | Clostridium difficile 0.977 | Collinsella aerofaciens 0.971

COC(=O)NS(=O)(=O)c1ccc(N)cc1
inactive: Akkermansia muciniphila 1 | Bacteroides caccae 0.901 | Bacteroides clarus 0.995 | Bacteroides dorei 0.916 | Bacteroides stercoris 0.959 | [1] 0.948 | Bacteroides uniformis 0.867 | [2] 1.03 | Clostridium difficile 0.913 | Collinsella aerofaciens 0.876

CP(=O)(O)CC(=O)O
inactive: Akkermansia muciniphila 1.01 | Bacteroides caccae 0.959 | Bacteroides clarus 0.96 | Bacteroides dorei 1.02 | Bacteroides stercoris 0.929 | [1] 0.992 | Bacteroides uniformis 0.997 | [2] 1.04 | Clostridium difficile 1.1 | Collinsella aerofaciens 1.04
